RecA splice inh – blocks M. tuberculosis RecA intein splicing. P9WHJ3. inhibition, % (test concentration not listed). cell-free RecA intein splicing, fluorescence. 0.75% of 290,000 active; in the data active means inhibition above about 30%;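 further: 0% = vehicle wells and 100% = reference inhibitor control wells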
Target sequence (P9WHJ3 whole entry, looked up, canonical isoform): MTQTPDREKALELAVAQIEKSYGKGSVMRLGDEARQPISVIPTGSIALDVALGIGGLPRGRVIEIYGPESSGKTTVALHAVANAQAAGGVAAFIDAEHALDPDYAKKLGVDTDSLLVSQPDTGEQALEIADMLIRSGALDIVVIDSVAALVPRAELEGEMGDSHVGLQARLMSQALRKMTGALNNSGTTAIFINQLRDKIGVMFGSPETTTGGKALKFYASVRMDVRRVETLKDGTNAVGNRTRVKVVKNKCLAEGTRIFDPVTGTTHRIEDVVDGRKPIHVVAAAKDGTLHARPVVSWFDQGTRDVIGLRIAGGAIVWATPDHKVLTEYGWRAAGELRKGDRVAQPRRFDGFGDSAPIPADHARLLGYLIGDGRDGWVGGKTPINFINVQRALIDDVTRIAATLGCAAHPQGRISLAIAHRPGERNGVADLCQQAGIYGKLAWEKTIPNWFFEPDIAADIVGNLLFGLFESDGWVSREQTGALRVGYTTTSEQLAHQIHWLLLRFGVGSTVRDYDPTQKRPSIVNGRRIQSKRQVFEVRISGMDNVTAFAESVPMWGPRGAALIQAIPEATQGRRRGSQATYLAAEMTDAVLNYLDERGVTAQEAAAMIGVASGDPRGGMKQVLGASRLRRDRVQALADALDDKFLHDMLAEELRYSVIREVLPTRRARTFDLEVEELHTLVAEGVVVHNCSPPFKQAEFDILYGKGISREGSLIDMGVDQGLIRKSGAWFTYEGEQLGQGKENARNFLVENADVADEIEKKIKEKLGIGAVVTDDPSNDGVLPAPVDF
CCHFV vOTU inh – blocks the CCHF virus ovarian tumor domain protease; CCHFV vOTU protease, Pep-AMC fluorescence; 0.55% of 370,000 active; inhibition, % at 11.5 µM; further: 0% = vehicle wells with enzyme and 100% = no enzyme wells
Mtb betalactam – beta-lactam sensitization of Mtb H37Rv; AID 434955; M. tuberculosis H37Rv growth with meropenem, percent inhibition; inhibition, % at 25 µM; 0.27% of 330,000 active; call rule not given here;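 further: growth measured after seven days incubation then overnight dye step; 0% = bacteria only wells and 100% = bacteria with antibiotic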
GDH-TPI counter-1 – inhibits GDH-TPI coupling enzymes, artifact for Mtb FBA screen. inhibition, % at 4.8 µM. GDH-TPI coupled enzyme counterscreen, NADH absorbance. 1.2% of 360,000 active;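 further: 0% = DMSO wells and 100% = wells lacking the enzyme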
FBA Mtb inh – inhibitors of M. tuberculosis fructose-bisphosphate aldolase; P9WQA3; inhibition, % at 1 µM; 2.3% of 360,000 active; purified M. tuberculosis FBA, fluorescence read-out; in the data active means inhibition above about 27%;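 further: 0% = vehicle and 100% = reference inhibitor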
Mtb FBA confirm – Mtb FBA inhibition, confirmed; shares compounds with FBA Mtb inh; purified M. tuberculosis FBA, fluorescence read-out; inhibition, % at 1 µM; 78% of 5,600 active; AID 651616; in the data active means inhibition above about 27%;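 further: 0% = vehicle wells and 100% = reference inhibitor wells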
GDH-TPI counter-2 – inhibits GDH-TPI coupling enzymes, flagging Mtb FBA hits. 81% of 5,600 active. shares compounds with FBA Mtb inh. inhibition, % at 1 µM. GDH-TPI coupled enzyme counterscreen, fluorescence; in the data active means inhibition above about 10%
GDH-TPI dose – counter-screen for M. tuberculosis FBA inhibitors: GDH-TPI dose response; shares compounds with FBA Mtb inh; GDH-TPI coupled enzyme assay, fluorescence, artifact counterscreen; IC50, µM; 79% of 170 active; call rule not given here
An asterisk follows results filed as active; i = inactive; ? = inconclusive; . = no result given; + = active, no number. In the library only some 4.2% were active in any assay of this set; here they are far more common. Unless noted, no stated cut-off is given here; in the data, active means inhibition above about 30%; inactive means the rest.

SMILES	RecA splice inh	CCHFV vOTU inh	Mtb betalactam	GDH-TPI counter-1	FBA Mtb inh	Mtb FBA confirm	GDH-TPI counter-2	others
CC1(C)Cc2nc(Cl)c(C#N)cc2CO1	-2	-7	1	-1	0	.	.
CCN1C(=O)C(NC(C)=O)c2cc(Br)ccc21 (stereo unspecified)	0	2	0	12	-1	.	.
Cc1cc(-c2ccc(Cl)cc2)n2nc(N)nc2n1	-2	-9	4	14	59*	17	7	GDH-TPI dose=2.6*
O=C(Nc1ccc(NC(=O)c2ccccc2O)cc1)Nc1ccc(F)cc1F	-1	2	-5	16	34*	53*	51*
COC(=O)C1CCN(C(=O)c2cc(-c3ccco3)nc3ccccc23)CC1	.	-137	6	22	109*	54*	43*
COC(=O)[C@]12C[C@H](CC(=O)NCCc3ccccc3OC)C(=O)N(Cc3ccc4c(c3)OCO4)C1=C[C@H](C(C)C)O[C@@H]2C1CC1	.	11	.	.	.	.	.
COc1ccc(NC(=O)CN(C)C(=O)Cc2ccc(S(=O)(=O)N3CCOCC3)s2)cc1	10	25	-6	9	6	.	.
CCN(CCCNC(=O)CNC(=O)c1nn(-c2ccc(OC)c(OC)c2)c(=O)c2ccccc12)c1ccccc1	2	2	-4	3	27*	189*	156*
CCOC(=O)Cc1c(C)nc(N)[nH]c1=O	-2	7	-2	1	0	.	.
CCCNC(=O)c1c(N)n(CC2CCCO2)c2nc3ccccc3nc12 (stereo unspecified)	i	-151	6	15	99*	101*	79*
Cc1ccc(CSc2nnc(-c3cc(-c4ccc(F)cc4)n[nH]3)n2N)cc1	.	0	.	.	.	.	.
COC(=O)C1=C(C)N(C)C(=NCc2ccc(C(F)(F)F)cc2)NC1c1ccc(Cl)cc1 (stereo unspecified)	.	29	.	.	.	.	.
O=C(NCC1CC1)C1Cc2c(-c3ccc4c(c3)OCO4)ccnc2O1 (stereo unspecified)	.	2	.	12	54*	138*	95*
Nc1ccn([C@@H]2O[C@H](C(=O)NCC(=O)N3CCOCC3)[C@@H](O)[C@H]2O)c(=O)n1	.	-8	.	.	.	.	.
CC(C)Sc1nc(NCc2ccco2)c2c3c(sc2n1)COC(C)(C)C3	9	-18	41	9	85*	+	+
CN1CCN(C(=O)C2Cc3c(-c4ccc5c(c4)OCO5)ccnc3O2)CC1 (stereo unspecified)	.	-12	.	7	40*	18	6	GDH-TPI dose=3.1*
CCCC(O)(c1ccc(Cl)cc1)C(CN1CCOCC1)c1ccc(Cl)cc1 (stereo unspecified)	21	18	?	3	30*	97*	70*
C[C@H](O)[C@@H]1CN2CCc3c([nH]c4cccc(-c5ccccc5)c34)[C@@H]2C[C@@H]1N(C)CC1CCCCC1	.	-2	.	.	.	.	.
Nn1c(SCC(=O)Nc2ccccc2-c2ccccc2)nnc1-c1cc(-c2ccccc2)n[nH]1	.	0	.	.	.	.	.
O=C(COc1nnc2ccccn12)N1CCN(S(=O)(=O)c2ccccc2)CC1	-2	-17	-6	2	35*	-5	-3
COc1ccc(NC2=CC(=O)CC(C)(C)C2)cc1	0	7	3	3	-6	.	.
O=c1c2c(nc3cc(-c4ccc(Br)cc4)[nH]n13)CCCC2	-2	3	2	3	5	.	.
CCN(CC)C(=O)[C@H]1C[C@H](CC(=O)NCCCN(C)C)C(=O)N2CCc3c([nH]c4cc(-c5ccco5)ccc34)[C@]12C	.	-11	.	-3	46*	+	+
Cc1ccc2nc(-c3ccc(C#N)cc3)c(Cc3cccc(Cl)c3)n2c1	.	-1	.	.	41*	35*	35*
CCN(CC)C(=O)[C@H]1C[C@H](CC(=O)NCCCOC)C(=O)N2CCc3c([nH]c4cc(-c5ccco5)ccc34)[C@]12C	.	-23	.	7	43*	59*	31*
SMILES	RecA splice inh	CCHFV vOTU inh	Mtb betalactam	GDH-TPI counter-1	FBA Mtb inh	Mtb FBA confirm	GDH-TPI counter-2	others
CCN(CC)CCCNC(=O)CC1Oc2ccccc2NC1=O (stereo unspecified)	.	-6	.	.	.	.	.
Nc1c(S(=O)(=O)c2cccs2)c2nc3ccccc3nc2n1Cc1ccc2c(c1)OCO2	9	-3	6	10	7	.	.
COc1cccc(C(=O)Oc2ccc3ccc(=O)oc3c2)c1	-60	-125	0	15	59*	154*	141*
COC(=O)[C@]12C[C@H](CC(=O)N3CCSCC3)C(=O)N(Cc3cccc4ccccc34)C1=C[C@H](C(C)C)O[C@@H]2C1CC1	.	15	.	.	.	.	.
COCC(=O)N(Cc1cc2ccc(C)cc2[nH]c1=O)c1ccc(OC)cc1	4	-2	-6	8	62*	139*	128*
COc1ccc(/C=N/NC(=O)c2ccc(NC(C)=O)cc2)cc1COc1ccc(F)cc1F	0	-16	-3	15	30*	75*	59*
Cc1cc(=O)oc2cc(OCC(=O)N3CC[C@@]4(O)CCCC[C@H]4C3)ccc12	-3	-15	-1	24	24	.	.
CC(Oc1ccc2c3c(c(=O)oc2c1)CCCC3)C(=O)NCCN1CCOCC1 (stereo unspecified)	-1	-7	-3	12	51*	76*	61*
CC(=O)N1N=C(c2ccncc2)OC12CCCCC2	1	-21	-4	0	89*	49*	40*
COc1ccc(-c2cc(-c3nnc4sc(-c5cccs5)nn34)[nH]n2)cc1	.	5	.	.	.	.	.
Cc1ccsc1C1NC(=O)c2c(sc3c2CCN(C)C3)N1 (stereo unspecified)	-52	-55	9	12	44*	-5	-5
CCOC(=O)N1CCN(C(=O)c2cn(CC(C)C)c(=O)c3c2c2ccccc2n3C)CC1	-3	-29	.	18	31*	50*	47*
O=C(CSc1nnc(-c2cccnc2)n1C1CCCCC1)NC1CCCCCC1	.	7	.	.	.	.	.
O=C(NNC(=O)C(Cl)Cl)c1cnn(-c2ccccc2)c1C(F)(F)F	0	-3	10	2	3	.	.
CCOC(=O)Nc1cc2c(C)cc(=O)oc2cc1C	-1	10	-8	8	28*	54*	42*
CCCCNC(=O)c1cc2cc(OC)ccc2[nH]1	0	-8	37	12	49*	-4	-7
CC(=O)NN1C(=O)c2ccccc2NC1c1ccccn1 (stereo unspecified)	-3	-45	3	0	27*	14	10	GDH-TPI dose=6*
Cc1nn(C)cc1-c1cc(C(=O)O)c2ccccc2n1	0	-32	-2	7	82*	18	7	GDH-TPI dose=3.3*
Cc1c(CCC(=O)N2CCC[C@H]2C(=O)O)c(=O)oc2c(C)c3oc4c(c3cc12)CCCC4	8	7	11	27	26	.	.
CCC(C)(C)n1nnnc1C(C(C)C)N(Cc1ccco1)Cc1cc2cc3c(cc2[nH]c1=O)OCO3 (stereo unspecified)	.	-32	0	9	29*	52*	44*
COC(=O)c1cccc(N(CC(=O)NC2CCCC2)C(=O)CCC(=O)Nc2cc(C)on2)c1	0	0	4	-2	0	.	.
CCCCn1nc2cc(C(=O)NCC34CC5CC(CC(C5)C3)C4)ccc2c1OC	6	-6	74	8	31*	57*	43*
C[C@H]1COc2c(N3CCN(C)CC3)c(F)cc3c(=O)c(C(=O)O)cn1c23	-6	-100	100	21	55*	+	162*
CC(=O)Nc1ccc(NC(=O)C2Cc3c(-c4ccc5c(c4)OCO5)ccnc3O2)cc1 (stereo unspecified)	.	2	.	6	33*	9	1
